{"source": "PubChem BioAssay (Tox21)", "note": "Inconclusive results are not listed. Values without a mark were called inactive. The source made the active and inactive calls. The call rests on the fitted dose curve. On the % scale 0 is the no-effect control and ±100 the full control effect; potency means the concentration at half of the fitted maximal effect.", "data": [{"system": "estrogen-related receptor alpha (ERRalpha) with PGC-1alpha coactivator, human", "assay": "qHTS assay to identify small molecule antagonists of the estrogen related receptor signaling pathway with the pleiotropic PPARgamma coactivator (PGC) (AID 1224821); further: nearly all actives have a fitted effect of over 50% in size;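 on activity change, negative = inhibition: lower luminescence signal means antagonism of PGC/ERR signalling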", "conditions": "ERR/PGC reporter cell line, luciferase, antagonist mode; series mostly up to 46.1 µM; activity change, negative = inhibition: at the top concentration", "excerpt": "National Center for Advancing Translational Sciences [NCATS]\nNIH Chemical Genomics Center [NCGC]\nU.S. Environmental Protection Agency [EPA]\nNational Institutes of Environmental Health Sciences [NIEHS]\nNational Toxicology Program [NTP]\nU.S. Food and Drug Administration [FDA]\nEstrogen related receptors (ERRs), the first orphan nuclear receptors discovered, play an important role in the control of cellular energy metabolism. ERRs are required for high-energy production in response to the environmental challenges. The pleiotropic PPARgamma coactivator (PGC) is a major partner of ERR and a key regulator in energy homeostasis. Together they have been implicated in the etiology of metabolic disorders such as Type 2 diabetes and metabolic syndrome. ERR-alpha was also identified as an adverse marker for breast cancer progression; ERR-alpha-positive tumors have a poor prognosis. To screen and to identify environmental compounds that perturb the ERR and PGC/ERR signaling pathways could provide valuable information for potential therapeutic or preventive measures in the treatment of metabolic disease. For identifying PGC/ERR antagonists, PGC/ERR cell line (provided by NTP) has been used to screen LOPAC library.\nTox21 Assay Protocol Summary:\nThe PGC/ERR cells were dispensed at 2,000 cells/5 ul/well in 1536-well white plates using a Multidrop dispenser. After the assay plates were incubated at a 37 C/5% CO2 incubator for 6 hours, 23 nL of compounds dissolved in DMSO, positive and negative controls or DMSO only was transferred to the assay plate by a pin tool. The plates were incubated at 37 C for 18 hours. 4 ul/well of One-Glo reagent was added into the assay plates using a Flying Reagent Dispenser. After 30 min incubation at room temperature, the luminescence intensity in the plates was measured using a ViewLux plate reader.", "units": {"activity change, negative = inhibition": "%"}, "values": [{"smiles": "Clc1nccc2c1ccc1ccccc12", "activity change, negative = inhibition": 10.7}, {"smiles": "O=C(c1ccc(OCCCc2cnc[nH]2)cc1)C1CC1", "activity change, negative = inhibition": 43.1}, {"smiles": "Nc1ccc(CCNc2ncnc3c2ncn3C2OC(CO)C(O)C2O)cc1", "note": "(stereo not given)", "activity change, negative = inhibition": 255}, {"smiles": "C=CCNc1ncnc2ccc(Br)cc12", "Potency": "10.2 µM (active)"}, {"smiles": "NCCCCNCCCN", "activity change, negative = inhibition": 24.7}, {"smiles": "O=C(O)c1cc2cc(F)ccc2[nH]1", "activity change, negative = inhibition": 3.81}, {"smiles": "NCCCCN=C(N)N", "activity change, negative = inhibition": 0.396}, {"smiles": "COC(=O)C(C)(N)Cc1ccc(O)cc1", "note": "(stereo not given)", "activity change, negative = inhibition": 1.77}, {"smiles": "CN[C@H](CC(=O)O)C(=O)O", "activity change, negative = inhibition": -1.87}, {"smiles": "C=C1C[C@@]23CC[C@H]4[C@@](C)(CCC[C@@]4(C)C(=O)OC4OC(CO)C(O)C(O)C4O)[C@@H]2CC[C@]1(OC1OC(CO)C(O)C(O)C1OC1OC(CO)C(O)C(O)C1O)C3", "note": "(stereo not given in full)", "activity change, negative = inhibition": 2.73}, {"smiles": "CCN(CC)CCNC(=O)c1ccc(NS(C)(=O)=O)cc1", "activity change, negative = inhibition": -0.522}, {"smiles": "CC(C)N(CCC(=O)c1ccc2ccccc2c1)Cc1ccccc1", "Potency": "19.9 µM (active)"}, {"smiles": "CC(=O)O[C@H]1C[C@@H]2CC[C@@H]3[C@H](CC[C@@]4(C)[C@H]3C[C@H]([N+]3(C)CCCCC3)[C@@H]4OC(C)=O)[C@@]2(C)C[C@@H]1[N+]1(C)CCCCC1", "activity change, negative = inhibition": -6.7}, {"smiles": "CCCCCCCCCC(=O)NC(CN1CCOCC1)[C@H](O)c1ccccc1", "note": "(stereo not given in full)", "activity change, negative = inhibition": -30.7}, {"smiles": "CN1CCC2(CCN3CCc4c(oc5ccccc45)C3C2)N(C)C1=O", "note": "(stereo not given)", "activity change, negative = inhibition": -9.66}, {"smiles": "CC(C)(C)[C@]1(O)CCN2C[C@H]3c4ccccc4CCc4cccc(c43)[C@@H]2C1", "Potency": "17.4 µM (active)"}, {"smiles": "Nc1ncnc2c1nc(Sc1ccc(Cl)cc1)n2[C@H]1OC2COP(=O)(O)O[C@@H]2C1O", "note": "(stereo not given in full)", "activity change, negative = inhibition": 103}, {"smiles": "CC[C@H]1OC(=O)[C@H](C)[C@@H](O[C@H]2C[C@@](C)(OC)[C@@H](O)[C@H](C)O2)[C@H](C)[C@@H](O[C@@H]2O[C@H](C)C[C@H](NC)[C@H]2O)[C@](C)(O)C[C@@H](C)CN(C)[C@H](C)[C@@H](O)[C@]1(C)O", "activity change, negative = inhibition": 11.4}, {"smiles": "CSc1nc(N)c2ncn([C@@H]3O[C@H](COP(=O)(O)OP(=O)(O)OP(=O)(O)O)C(O)[C@H]3O)c2n1", "note": "(stereo not given in full)", "activity change, negative = inhibition": 45.9}, {"smiles": "COc1ccc(/C=C/C(=O)Nc2ccccc2C(=O)O)cc1OC", "activity change, negative = inhibition": -28}, {"smiles": "O=C(O)Cc1c[nH]c2ccc(O)cc12", "activity change, negative = inhibition": -5.77}, {"smiles": "N[C@@H](CC(=O)O)C(=O)O", "activity change, negative = inhibition": 4.21}, {"smiles": "NC1(C(=O)O)CCCCC1", "activity change, negative = inhibition": -4.44}, {"smiles": "COc1ccc(-c2cc3ncc(C)n3c(Nc3ncccc3C(N)=O)n2)cc1OC", "Potency": "2.37 µM (active)"}, {"smiles": "Nc1nc(N)c2nc(CNc3ccc(C(=O)NC(CCC(=O)O)C(=O)O)cc3)cnc2n1", "note": "(stereo not given)", "Potency": "0.0619 µM (active)"}, {"smiles": "O=C1C(SCCO)=C(SCCO)C(=O)c2ccccc21", "Potency": "18.8 µM (active)"}, {"smiles": "CSC(N)=NCCC[C@H](N)C(=O)O", "activity change, negative = inhibition": -11.3}, {"smiles": "COc1ccccc1N1CCN(CCN2C(=O)CC3(CCCC3)CC2=O)CC1", "activity change, negative = inhibition": -4.26}, {"smiles": "NC(N)=NC(N)=Nc1ccccc1", "activity change, negative = inhibition": 4.36}, {"smiles": "Nc1nc(OCC2CCCCC2)c2[nH]cnc2n1", "activity change, negative = inhibition": 32.5}, {"smiles": "OC[C@H]1O[C@H](n2cnc3c(N[C@H]4CCC[C@@H]4O)ncnc32)[C@H](O)[C@@H]1O", "activity change, negative = inhibition": 141}, {"smiles": "CN(C)S(=O)(=O)c1ccc2c(c1)/C(=C/c1cc3c([nH]1)CCCC3)C(=O)N2", "activity change, negative = inhibition": 241}, {"smiles": "N[C@H](C(=O)O)[C@H]1C[C@@H]1C(=O)O", "activity change, negative = inhibition": 2.64}, {"smiles": "N#CC(=C(\\N)Sc1ccccc1N)/C(C#N)=C(/N)Sc1ccccc1N", "Potency": "9.81 µM (active)"}, {"smiles": "O=c1ccc2ccc(O)c(O)c2o1", "activity change, negative = inhibition": 18.2}, {"smiles": "Cc1nc2n(c(=O)c1CCN1CCC(c3noc4cc(F)ccc34)CC1)CCCC2O", "note": "(stereo not given)", "activity change, negative = inhibition": -19.7}, {"smiles": "Fc1cccc(/C=N/N=C/c2cccc(F)c2)c1", "activity change, negative = inhibition": 180}, {"smiles": "CNC(=O)c1cc2c(cn1)[nH]c1ccccc12", "activity change, negative = inhibition": 44}, {"smiles": "NC1C=CC=C(C(=O)O)C1", "note": "(stereo not given)", "activity change, negative = inhibition": -15.4}, {"smiles": "CC1(C)CCC2=C(O1)c1ccccc1C(=O)C2=O", "Potency": "13.3 µM (active)"}]}]}
